Results published in the supplement of paper PMC6522484.
± gives the standard deviation of the averaged measurements.

Assays:
DLD1 [1] = test: cell viability (CellTiter-Glo) relative to plate median (fraction of plate median); higher = more viable cells; conditions: 5 µM; treatment time 24 h; reporter: 7TFP
In short: (§1)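 Colorectal cancer cell lines stably transduced with lentiviral TCF/Wnt firefly luciferase reporters (7TFP or TCF4/Wnt) were seeded in 384-well plates. 24 h later they received library compounds at a final 5 µM for 24 h. Parallel plates were read for firefly luciferase or CellTiterGlo luminescence on a Tecan F500 reader. Each well's signal was normalised to the plate median (webcellHTS2, additive, no log transformation), and the mean of two independent replicates is reported.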

HCT116 = test: as above; conditions: 5 µM; treatment time 24 h; reporter: TCF4/Wnt
In short: as §1

SW480 [2] = test: as above; conditions: 5 µM; treatment time 24 h; reporter: 7TFP
In short: as §1

DLD1 [3] = test: TCF/Wnt firefly luciferase reporter signal relative to plate median (fraction of plate median); higher = higher Wnt reporter signal; conditions: 5 µM; treatment time 24 h; reporter: 7TFP
In short: as §1

SW480 [4] = test: as above; conditions: 5 µM; treatment time 24 h; reporter: 7TFP
In short: as §1

| Structure (SMILES) | cell viability (DLD1 [1]) | cell viability (HCT116) | cell viability (SW480 [2]) | TCF/Wnt firefly luciferase reporter signal (DLD1 [3]) | TCF/Wnt firefly luciferase reporter signal (SW480 [4]) |
| --- | --- | --- | --- | --- | --- |
| C/C=C(/C)C(=O)O[C@H]1CC[C@@]2(C)[C@@H]3CC[C@H]4[C@]5(O)C[C@H](O)[C@@]6(O)[C@@H](CN7C[C@@H](C)CC[C@H]7[C@@]6(C)O)[C@]5(O)C[C@]42O[C@]13O | 0.9805 ± 0.0064 | 0.892 ± 0.06 | 1.04 ± 0.064 | 1.16 ± 0.064 | 1.185 ± 0.0071 |
| CC1(C)C2CC(=O)[C@]3(C)C(CC[C@@]4(C)[C@H](c5ccoc5)OC(=O)C5OC543)[C@@]2(C)[C@@H](O)C[C@H]1O (stereo not given in full) | 0.996 ± 0.048 | 1.04 ± 0.057 | 0.995 ± 0.05 | 1.01 ± 0.098 | 1.02 ± 0.054 |
| CC(=O)CC1CCCCN1 (stereo not given) | 0.961 ± 0.055 | 1.03 ± 0.043 | 0.993 ± 0.0099 | 0.92 ± 0.09 | 0.977 ± 0.018 |
| CCC[C@H]1CCCCN1 | 1.01 ± 0.021 | 0.936 ± 0.046 | 0.983 ± 0.039 | 1.04 | 1.05 ± 0.087 |
| C=CCc1ccc2c(c1)OCO2 | 0.985 ± 0.021 | 0.898 ± 0.13 | 1.06 ± 0.078 | 0.914 ± 0.16 | 0.952 ± 0.11 |
| CC(C)=CCCC1(C)C=Cc2c(O)c3c(c(CC=C(C)C)c2O1)OC12C(CC4CC1C(C)(C)OC2(C/C=C(/C)C(=O)O)C4O)C3=O (stereo not given) | 0.979 ± 0.087 | 1.04 ± 0.014 | 1.08 ± 0.028 | 0.975 ± 0.027 | 0.807 ± 0.036 |
| O=c1ccc2c(O)c3ccoc3cc2o1 | 1.005 ± 0.0071 | 0.8825 ± 0.005 | 1.02 ± 0.028 | 0.926 ± 0.037 | 0.886 ± 0.034 |
| COc1cc(OC)c2c(c1)O[C@H](c1ccc(OC)c(OC)c1)[C@@H](O)C2 | 0.924 ± 0.071 | 0.955 ± 0.047 | 0.973 ± 0.096 | 0.952 ± 0.023 | 1.01 ± 0.014 |
| C=C1C[C@@H]2[C@H](CC[C@]3(C)C(=O)CC[C@@H]23)[C@@]2(C)C=CC(=O)C=C12 | 1.03 ± 0.11 | 1.12 ± 0.05 | 1.02 ± 0.031 | 0.961 ± 0.17 | 1.02 ± 0.13 |
| Cc1[nH]c2ccccc2c1CN(C)C | 1.05 ± 0.014 | 1.18 ± 0.11 | 1.085 ± 0.0071 | 1.07 ± 0.11 | 1.07 ± 0.057 |
| CN(C)C(=S)SSC(=S)N(C)C | 0.722 ± 0.25 | 0.363 ± 0.021 | 0.997 ± 0.033 | 0.686 ± 0.13 | 0.508 ± 0.12 |
| CCCCCCCCCc1ccc(O)cc1 | 1.03 ± 0.028 | 0.999 ± 0.016 | 0.946 ± 0.0071 | 1.19 ± 0.092 | 1.17 ± 0.05 |
| Cc1ncc(CNC(=O)N(CCCl)N=O)c(N)n1 | 1.02 ± 0.021 | 0.98 ± 0.0071 | 1.025 ± 0.0071 | 1.01 ± 0.03 | 0.987 ± 0.019 |
| O=P1(NCCCl)OCCCN1CCCl (stereo not given) | 1.03 ± 0.079 | 0.996 ± 0.021 | 0.973 ± 0.053 | 0.999 ± 0.28 | 0.97 ± 0.086 |
